From publication PMC5540273 (PLoS ONE, 2017)

Experiments:
Details in all cases: concentration: 1 μM, replicates: in singlicate; n = 1
[1] = test system: AURKC
[2] = test system: AXL
[3] = test system: T1, BIKE
T1 construct: gene BMP2K

[4] = test system: BLK
[5] = test system: BMPR1A
[6] = test system: BMPR1B
[7] = test system: BMPR2
[8] = test system: BMX
[9] = test system: BRAF
[10] = test system: T2, BRK
T2 construct: gene PTK6

[11] = test system: BRSK1
[12] = test system: BRSK2
[13] = test system: BTK
[14] = test system: BUB1
[15] = test system: CAMK1B
[16] = test system: CAMK1D
[17] = test system: CAMK1G
[18] = test system: CAMK1
[19] = test system: CAMK2A
[20] = test system: CAMK2B
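Also: KINOMEscan kinase panel screen.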

SMILES	%Inh [1]	%Inh [2]	%Inh [3]	%Inh [4]	%Inh [5]	%Inh [6]	%Inh [7]	%Inh [8]	%Inh [9]	%Inh [10]	%Inh [11]	%Inh [12]	%Inh [13]	%Inh [14]	%Inh [15]	%Inh [16]	%Inh [17]	%Inh [18]	%Inh [19]	%Inh [20]
Cl.Cl.c1ccc(-c2cc3ccncc3cc2OC2CCNCC2)cc1 [GSK1122999]	28%	27%	27%	41%	0%	0%	0%	17%	0%	8%	17%	6%	0%	0%	0%	20%	29%	3%	0%	0%
COc1ccc(Nc2nccc(N3CCC(NC(=O)c4cccc(NC(C)=O)c4)C3)n2)cc1 (stereo not drawn) [GSK1379732]	1%	1%	0%	40%	0%	0%	9%	16%	0%	0%	0%	0%	36%	54%	9%	8%	0%	13%	0%	0%
Clc1cccc(-c2nc(Nc3ccncc3)c3ccccc3n2)c1 [GW873004]	10%	0%	10%	19%	21%	4%	10%	43%	0%	24%	1%	23%	0%	31%	0%	0%	0%	0%	1%	4%
CS(=O)(=O)CCNCc1ccc(-c2ccc3ncnc(Nc4ccc(OCc5ccccc5)c(Cl)c4)c3c2)o1.Cl [GW574783]	2%	42%	19%	49%	0%	0%	0%	19%	9%	0%	1%	0%	0%	26%	0%	4%	27%	14%	0%	0%
COC(=O)c1c(-c2ccccc2)c2cc(Cl)ccc2c(=O)n1Cc1ccc(S(C)(=O)=O)cc1	0%	0%	0%	0%	0%	5%	0%	17%	65%	7%	0%	0%	25%	0%	0%	0%	9%	2%	0%	0%
COc1ccc(-c2oc3ncnc(N)c3c2-c2ccc(OC)cc2)cc1 [SB-589132]	0%	13%	0%	66%	0%	0%	30%	0%	38%	15%	12%	0%	54%	64%	13%	7%	0%	19%	0%	0%
Cn1ccc2ncnc(Nc3ccc(Oc4cccc(Cl)c4)c(Cl)c3)c21	0%	0%	0%	14%	22%	0%	29%	13%	0%	17%	13%	0%	0%	12%	0%	11%	5%	22%	9%	0%
Nc1nccc2scc(-c3ccc4c(c3)CCN4C(=O)Cc3cc(F)ccc3F)c12 [GSK2587663]	35%	41%	10%	54%	0%	0%	0%	23%	3%	32%	4%	0%	0%	45%	27%	21%	4%	29%	0%	0%
C[C@@H]1CCN(C(=O)CO)C[C@@H]1N(C)c1ncnc2[nH]ccc12	0%	0%	19%	2%	23%	0%	0%	0%	0%	0%	13%	0%	0%	0%	29%	0%	0%	0%	0%	0%
Cl.c1ccc(Cn2ncc3cc(Nc4ncnc5ccccc45)ccc32)cc1 [GW273749]	0%	0%	0%	17%	0%	0%	0%	0%	0%	0%	0%	0%	0%	0%	13%	17%	23%	28%	2%	0%
CC(=O)Nc1n[nH]c2ncc(-c3ccccc3)cc12 [SB-548492]	32%	21%	7%	28%	30%	21%	47%	13%	0%	0%	21%	0%	0%	0%	0%	18%	0%	35%	4%	0%
Cl.O=S(=O)(c1cccc(F)c1)c1ccc(Nc2ncnc3cc(Br)sc23)cc1Cl [GSK306886]	0%	0%	0%	10%	0%	0%	0%	15%	0%	0%	0%	0%	0%	0%	38%	10%	0%	2%	0%	0%
O=C(CCO)NCCn1ccc2ncnc(Nc3ccc(Oc4cccc(C(F)(F)F)c4)c(Cl)c3)c21	0%	0%	0%	0%	0%	0%	0%	0%	0%	13%	0%	0%	0%	0%	0%	7%	0%	0%	0%	0%
FC(F)(F)c1ccc(-c2nn3ncccc3c2-c2ccnc(Nc3cccc(C(F)(F)F)c3)n2)cc1 [GW828205]	12%	0%	1%	1%	0%	0%	0%	0%	0%	0%	0%	0%	49%	0%	0%	18%	0%	11%	0%	0%
FC(F)(F)c1cc(Nc2nccc(-c3c(-c4ccc(Cl)cc4)nn4ncccc34)n2)ccc1Cl [GW829351]	0%	0%	0%	0%	0%	0%	4%	0%	0%	0%	0%	0%	0%	19%	0%	0%	0%	0%	30%	27%
